Experimental findings from article PMC4336329 (PLoS ONE, 2015) are described below.

Each structure is given as a SMILES string. Among all 310,000 compounds or so, about 14,000 (4.5%) showed an effect of 50% or more. Effects have a minus sign here. Shown is part of a subset that was picked to be rich in strong results.
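Also: peak tail current of the secondary pulse compared with the same well before compound.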

The target in this assay is human ether-à-go-go-related gene (hERG) potassium channel (human, UniProt Q12809). As to the kind of experiment: primary screen, population patch clamp on CHO cells stably expressing hERG; higher = less effect of the substance.
Chain of human ether-à-go-go-related gene (hERG) potassium channel (Q12809 whole entry, looked up): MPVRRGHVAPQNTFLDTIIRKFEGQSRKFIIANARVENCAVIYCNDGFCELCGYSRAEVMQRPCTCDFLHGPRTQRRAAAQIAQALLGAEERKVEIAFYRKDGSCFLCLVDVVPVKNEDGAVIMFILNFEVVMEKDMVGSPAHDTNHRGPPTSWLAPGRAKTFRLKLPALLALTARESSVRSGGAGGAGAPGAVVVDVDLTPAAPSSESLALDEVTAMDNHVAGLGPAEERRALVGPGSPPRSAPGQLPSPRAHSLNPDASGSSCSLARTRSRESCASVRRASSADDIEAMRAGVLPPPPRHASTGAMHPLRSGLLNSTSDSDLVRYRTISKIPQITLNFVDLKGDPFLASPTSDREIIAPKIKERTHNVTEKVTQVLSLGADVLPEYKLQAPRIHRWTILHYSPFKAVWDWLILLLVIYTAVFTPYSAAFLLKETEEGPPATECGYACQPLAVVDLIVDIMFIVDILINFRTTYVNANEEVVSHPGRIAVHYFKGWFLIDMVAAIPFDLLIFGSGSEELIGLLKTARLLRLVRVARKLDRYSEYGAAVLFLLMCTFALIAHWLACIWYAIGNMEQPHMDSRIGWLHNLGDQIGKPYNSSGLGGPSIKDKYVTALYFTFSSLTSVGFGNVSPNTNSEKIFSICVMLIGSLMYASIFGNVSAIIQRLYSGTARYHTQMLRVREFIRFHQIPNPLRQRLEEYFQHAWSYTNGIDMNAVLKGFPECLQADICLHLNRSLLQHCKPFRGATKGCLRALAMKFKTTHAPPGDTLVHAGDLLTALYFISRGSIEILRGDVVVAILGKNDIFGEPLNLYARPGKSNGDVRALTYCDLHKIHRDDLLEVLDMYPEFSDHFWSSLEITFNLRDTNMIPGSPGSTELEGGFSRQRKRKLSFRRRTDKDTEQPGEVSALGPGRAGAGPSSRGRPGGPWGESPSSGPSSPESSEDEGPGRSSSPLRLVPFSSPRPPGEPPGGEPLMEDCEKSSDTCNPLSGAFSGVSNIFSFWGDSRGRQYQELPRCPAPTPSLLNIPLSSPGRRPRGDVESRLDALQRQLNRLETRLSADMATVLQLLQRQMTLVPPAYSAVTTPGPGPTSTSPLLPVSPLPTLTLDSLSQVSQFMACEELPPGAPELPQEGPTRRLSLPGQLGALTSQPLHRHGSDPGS
For the compound `O=C1CCN(Cc2ccccc2)CCN1[C@H](CSc1ccccc1)Cc1ccccc1`, the “hERG current change (%, negative = inhibition) at 10uM” value is reported as -72.1%.
The figure for `Cn1c(CCN2CCN(c3ccc(F)cc3)CC2)nc2cc(NC(=O)c3ccco3)ccc21` is -63.6%; for `CCOP(=O)(OCC)C(NC(=O)c1cccs1)c1ccccc1` (centres unmarked) it is 23.5%.
The figure for `Cc1ccc(C2(C)NC(=O)N(CC(=O)NNC(=O)c3ccoc3C)C2=O)cc1` (centres unmarked) is 26.6%; for `CCOP(=O)(CC(C(C)=O)C(O)c1ccccc1)OCC` (centres unmarked) it is 11.3%; for `Cc1ccc(N2CC(C(=O)NCCS(=O)(=O)N3CCN(c4ccccc4F)CC3)CC2=O)cc1` (centres unmarked) it is 13.2%.
Consider `Cc1[nH]n(-c2ccc([N+](=O)[O-])cc2)c(=O)c1C=NCCN1CCN(C(=O)c2cccc(F)c2)CC1`, for which the “hERG current change (%, negative = inhibition) at 10uM” value is -73.4%.
With `CCc1ccc(C(=O)COC(=O)CNC(=O)Cc2ccccc2)cc1` the figure was 0.382%; with `Cc1ccc(S(=O)(=O)N2CCN(C(=O)c3ccccc3Cc3ccccc3)CC2)c(C)c1`, 4.42%; with `Cn1c(CCNC(=O)c2ccco2)nc2cc(NC(=O)c3ccco3)ccc21`, -14.4%.
With `Cc1ccccc1NC(=O)Cn1c(NCC(C)O)nc2ccccc21` (centres unmarked) the figure was -2.11%.
The figure for `CN(c1ccc(C(=O)N2CCN(Cc3ccc4c(c3)OCO4)CC2)cc1)S(=O)(=O)c1ccccc1` is -38.3%; for `O=Cc1ccc2noc(-c3ccc(Cl)cc3)c2c1` it is -1.22%.
Regarding `CCOc1ccc2nc(NC(=O)Nc3cccs3)sc2c1`, the “hERG current change (%, negative = inhibition) at 10uM” value worked out at 18%.
With `CN(C)c1ccc(NC(=O)N2CCOCC2)cc1` the figure was -3.34%; with `O=C(Nc1nc2ccc(S(=O)(=O)N3CCCC3)cc2s1)c1ccco1`, 11.5%.
With `Cc1ccc(OCC(=O)NN2C(=O)c3ccccc3C2=O)c(C)c1` the figure was 6.34%; with `O=C(Nc1c(C(=O)N2CCOCC2)oc2ccccc12)c1ccccc1Cl`, 0.111%.
With `Cc1ccc(CN2CCN(/N=C/c3ccc(Cl)c([N+](=O)[O-])c3)CC2)cc1` the figure was -4.43%; with `CCC(C)N(C(=O)c1csnn1)C(C(=O)NC1CCCC1)c1ccc(F)cc1` (centres unmarked), 0.39%.
Take `CNCC1(c2ccccc2)CCCC1.Cl`: the “hERG current change (%, negative = inhibition) at 10uM” value is 15.1%.
With `CNc1nnc(-c2ccncc2)s1` the figure was -0.587%; with `S=C(NCCN1CCOCC1)N1CCN(c2cccc(Cl)c2)CC1`, -16%.
The figure for `O=C(c1cc2sccc2n1Cc1ccccc1)N1CCc2ccccc21` is -2.82%; for `CN(CCOc1ccc(Cl)cc1)C(=O)c1cc(S(=O)(=O)N2CCOCC2)ccc1N1CCCC1` it is -63.7%.
With `CCCCCn1c(CN2CCN(c3cccc(Cl)c3)CC2)nc2c1c(=O)[nH]c(=O)n2C` the figure was -63.3%; with `CCc1cc(=O)oc2cc(C)cc(OCC(=O)NCc3ccccn3)c12`, -40%.
With `CCc1ccc(-n2cc(-c3ccc(F)cc3)[n+]3c2SCCC3)cc1.[Br-]`, the “hERG current change (%, negative = inhibition) at 10uM” value is reported as -71.7%.
With `COc1ccc(F)cc1C(=O)C1CCCN(Cc2ccc(Oc3ncccn3)cc2)C1` (centres unmarked) the figure was -64.2%; with `O=C(NCc1n[nH]c(=O)c2ccccc12)C1CC(=O)N(c2ccc(Cl)cc2)C1` (centres unmarked), -70.7%; with `CC(=O)c1c(C)[nH]c(C(=O)OCC(=O)N2CC(C)OC(C)C2)c1C` (centres unmarked), 20.7%.
With `C/C(=N\NC(=O)Cn1nc(C)cc1C)c1ccc([N+](=O)[O-])cc1` the figure was -17.6%; with `CN1CCN(CCCNC(=O)c2ccc3c(c2)N(Cc2ccccc2)CCS3)CC1`, -23.6%.
Regarding `Cc1ccc(OCC(=O)Nc2ccccc2F)cc1C`, the “hERG current change (%, negative = inhibition) at 10uM” value is 23.6%.
With `Cc1ccc2c(c1)C1CN(C)CCC1N2S(=O)(=O)c1cccc(F)c1` (centres unmarked) the figure was -11.5%.
With `CC(/C=N/Nc1ccc2nncn2n1)=C\c1ccccc1` the figure was -51.8%; with `CCc1ccc2oc(-c3ccc(OC)cc3)cc(=[NH+]c3c(C)n(C)n(-c4ccccc4)c3=O)c2c1.F[B-](F)(F)F`, -71.7%; with `CCc1ccc2oc(=O)cc(CN3CCN(Cc4ccccc4)CC3)c2c1`, -46.3%.
On to `Cc1cc(C)cc(N2C(=O)CC(N(C(=O)c3ccco3)c3cc(C)cc(C)c3)C2=O)c1` (centres unmarked), for which the “hERG current change (%, negative = inhibition) at 10uM” value worked out at 12.8%.
With `C=CCc1c(C)nc(-c2ccccc2)nc1N/N=C(\C)c1ccc(N)cc1` the figure was -0.357%; with `Cc1ccc(-c2cc(-c3ccc(C)cc3)[n+](-c3ccc(C(=O)[O-])cc3)c(-c3ccc(C)cc3)c2)cc1`, -26.8%; with `C=CCN1C(=O)C(C)(C)Nc2ccccc21`, 6.7%.
In the case of `Cc1ccc(CCNC(=O)C2CCN(S(=O)(=O)c3ccc4c(c3)NC(=O)CO4)CC2)cc1`, the “hERG current change (%, negative = inhibition) at 10uM” value turned out to be -1.82%.
The figure for `[Br-].c1ccc(Cn2c(-c3ccccc3)c[n+]3c2SCCC3)cc1` is -70.9%; for `O=C(CCC(F)(F)F)N1CCCC(CO)(CCc2ccccc2)C1` (centres unmarked) it is -13.5%; for `COCCCNC(=O)CC(NS(=O)(=O)c1ccc(F)cc1)c1ccc(OC)cc1` (centres unmarked) it is -1.73%.
Turning to `C=CCC1(Nc2ccccc2)CC(C)N(C)CC1C.O=C(O)C(=O)O` (centres unmarked), the “hERG current change (%, negative = inhibition) at 10uM” value is -21.1%.
